Bioassay records: PubChem, National Center for Advancing Translational Sciences (NCATS)
IL-1B inflam inh: blocks inflammasome-driven IL-1 beta release | THP-1 LPS/ATP IL-1B secretion, AlphaLISA, 16 h; hits give low values | activity change, % at 57.5 µM | 4.7% of 360,000 active | AID 743279; in the data active means activity change below about -50%; inconclusive means mostly about -30% to -49%
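THP-1 cells pretreated 1 hr with compounds (up to 57.5 uM final), then stimulated with LPS (250 ng/mL final) plus ATP (1.25 mM final); secreted IL-1B measured by AlphaLISA after 16 hr, decreased signal indicating inhibition.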
HT1080-NT tox: kills 2HG-producing HT-1080-NT fibrosarcoma cells. HT-1080-NT fibrosarcoma viability, CellTiter-Glo ATP luminescence, 48 h. Potency, µM (titrated, usually from 46.1 µM), for inactives: top-dose activity, negative = less viability, actives largely listed as cytotoxic. 1.6% of 360,000 active. AID 686970;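 further: NT is the 2HG producing partner of a matched IDH1 knockdown line; potency means the concentration at half of the fitted maximal effect; 0% = DMSO-treated cells and -100% = media-only wells without cells; nearly all actives have a fitted effect of over 55% in size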
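HT-1080-NT fibrosarcoma cells (2HG-overproducing), 750 cells/well in RPMI with 5% FBS, dosed after 2 h and incubated 48 h at 37C. CellTiter-Glo luminescence normalized to DMSO and no-cell wells; concentration-response curves fitted and classed.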
HT1080 IDH1KD tx: toxicity to HT-1080 IDH1 knockdown cells (counter line). HT-1080 IDH1 knockdown viability, ATP luminescence, 48 h. 2% of 360,000 active. Potency, µM (doses to about 46.1 µM), for the others: at the highest dose activity, negative = toxicity, usual class: cytotoxic;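 further: potency means the concentration at half of the fitted maximal effect; 0% = DMSO wells and -100% = cell-free medium wells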
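% activity derives from luminescence (CellTiter-Glo), normalised to DMSO and no-cell wells. HT-1080-IDH1KD cells, 750/well, had 48 h compound exposure at 37 °C.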
12-LOX inh: inhibitors of human 12S-lipoxygenase ALOX12; purified 12hLO, xylenol orange hydroperoxide absorbance; AID 1671190; Potency, µM (series often up to 108 µM), without a hit: top-dose activity change, negative = inhibition, usual class: inhibitors; 1.1% of 580,000 active; further: potency means the concentration at half of the fitted maximal effect
Target sequence (P18054 whole entry, looked up): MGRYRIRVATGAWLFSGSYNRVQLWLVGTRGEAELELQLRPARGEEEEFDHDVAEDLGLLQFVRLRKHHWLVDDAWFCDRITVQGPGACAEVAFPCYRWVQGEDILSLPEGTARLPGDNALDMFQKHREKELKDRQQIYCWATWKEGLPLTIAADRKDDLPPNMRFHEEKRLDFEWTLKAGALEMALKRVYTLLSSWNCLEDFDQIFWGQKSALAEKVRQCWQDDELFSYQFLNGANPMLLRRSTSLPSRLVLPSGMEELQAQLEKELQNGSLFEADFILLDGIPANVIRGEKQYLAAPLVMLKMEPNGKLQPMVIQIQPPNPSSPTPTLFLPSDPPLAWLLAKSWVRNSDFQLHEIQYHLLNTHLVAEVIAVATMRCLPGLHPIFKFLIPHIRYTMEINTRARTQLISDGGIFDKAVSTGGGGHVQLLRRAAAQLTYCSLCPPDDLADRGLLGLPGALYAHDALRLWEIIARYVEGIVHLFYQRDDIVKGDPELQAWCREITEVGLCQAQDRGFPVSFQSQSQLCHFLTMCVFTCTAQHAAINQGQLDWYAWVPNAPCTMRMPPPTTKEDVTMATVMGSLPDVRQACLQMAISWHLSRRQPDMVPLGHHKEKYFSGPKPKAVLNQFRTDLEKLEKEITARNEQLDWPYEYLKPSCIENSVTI
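Purified human 12hLO (150 nM final) in 25 mM Hepes, 0.01% Triton X-100, pH 7.0 was preincubated 15 min at room temperature with compound. Then 40 uM arachidonic acid was added, 30 min. Hydroperoxide was read by Fe-XO absorbance ratio 573/405 nm.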
DT40 TDP1 no CPT: qHTS for Inhibitors of human tyrosyl-DNA phosphodiesterase 1 (TDP1): qHTS in cells in absence of CPT; Potency, µM (doses to about 46.2 µM), inactives show at the highest dose activity change, negative = growth inhibition, hits mostly inhibitors; 15% of 420,000 active; DT40 Tdp1-/- hTDP1 cells, no CPT, ATP luminescence, 48 h; further: potency means the concentration at half of the fitted maximal effect; nearly all actives have a fitted effect of over 55% in size
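Growth of hTDP1-complemented DT40 Tdp1-knockout cells is measured by ATP luminescence after at least 48 hr compound exposure at 37 °C, with DMSO substituting for the 20 nM CPT used in the parallel screen.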
TDP1 cell CPT: growth inhibition of DT40 Tdp1-/-;hTDP1 cells with camptothecin (screen for TDP1 inhibitors). chicken DT40 Tdp1-/-;hTDP1 cells + 20 nM CPT, ATP luminescence, 48 h. 12% of 420,000 active. Potency, µM (titrated, usually from 46.2 µM), without a hit: top-dose activity change, negative = growth inhibition, most hits filed as inhibitors; further: potency means the concentration at half of the fitted maximal effect; nearly all actives have a fitted effect of over 55% in size
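Cell growth measured by CellTiter-Glo luminescence after a minimum 48 h, 37 C compound exposure with 20 nM CPT in Tdp1-knockout DT40 cells stably expressing hTDP1, seeded 400/well; qHTS titration format.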
* marks the source's active call; other numbers are inactive results; u = inconclusive; x = no result given; [ ] = remark or other dose. Shown is part of a subset that was picked to be rich in hits. Unless noted, the call rests on the fitted dose curve; in most records, active means well fitted curve in the direction sought with a large enough effect; inconclusive means small, poorly fitted or top-dose-only effect, or another doubt; inactive means no such curve, though single readings can be large; an effect the other way counts as inactive or inconclusive. Unless noted, on the % scale 0 is the no-effect control and ±100 the full control effect.

SMILES | IL-1B inflam inh | HT1080-NT tox | HT1080 IDH1KD tx | 12-LOX inh | DT40 TDP1 no CPT | TDP1 cell CPT
NC(CCc1ccccc1)c1csc(Nc2ccc(C(=O)c3ccccc3)cc2)n1 (configuration not stated) | u | u | u | u | 18µM* | 16µM*
CCOc1ccc(N(Cc2ccc(OC)c(OC)c2)C(=O)c2ccco2)cc1 | 6 | -11% | -1% | -3% | 18µM* | u
COc1cc(C(=O)c2cc3c(cc2C)OCO3)cc(OC)c1OC | 79 | u | u | 3% | 0.023µM* | 0.023µM*
COC(=O)c1c(-c2ccccc2)csc1NC(=O)c1c(-c2ccccc2)noc1C | -23 | -4% | u | u | u | -17%
COc1cccc(N2CCN(C(=S)NCc3ccco3)CC2)c1 | 10 | -5% | 0% | -18% | -18% | 1%
COc1ccc2cc(CCC(C)=O)ccc2c1 | -1 | -12% | 0% | 8% | 9% | 11%
CC(C)(C)c1cc(CCC(=O)NNC(=S)NC(=O)c2ccccc2)cc(C(C)(C)C)c1O | 169 | 15µM* | u | x | 3.7µM* | 4.1µM*
Cc1cccc(C)c1OCC(O)CN1CCN(C(=O)c2ccccc2)CC1 (configuration not stated) | 31 | 3% | 5% | u | -25% | u
CC(C)c1noc(-c2cn(C3CCCN(C(=O)c4ccc(F)cc4)C3)nn2)n1 (configuration not stated) | x | x | x | 14% | x | x
C/C(=N\Nc1ccc([N+](=O)[O-])cc1)c1cccc(N)c1 | -29 | -4% | -4% | u | 21µM* | u
CCCCCCCCCCOC(=O)C[N+](C)(C)Cc1ccccc1 | x | x | x | 45µM* | x | x
Cc1ccoc1C(=O)N1C[C@@H](COCC2CC2)[C@H](c2ccncc2)C1 | x | x | x | 12% | x | x
COc1ccc(CNc2ncc(-c3ccc(F)cc3)n2C)c2ccccc12 | -82* | 23µM* | u | u | 16µM* | 23µM*
COCCNC(=O)C(C)[C@@H]1CC[C@@]2(C)CC[C@H](NC(=O)CCOC)[C@@H](C)[C@@H]2[C@H]1O (some centres not stated) | x | x | x | 3%[176 µM] | x | x
Cc1cc(C(=O)N2CCOC[C@H](Oc3cccnc3)C2)c(C(F)(F)F)o1 | x | x | x | 17%[176 µM] | x | x
CC(C)CC(N)c1csc(Nc2ccc(S(C)(=O)=O)cc2)n1 (configuration not stated) | -1 | -11% | -24% | 7% | -12% | -30%
COCCCNc1oc(-c2cccc(C)c2)nc1C#N | x | x | x | -17% | x | x
CN(C)CCNC(=O)c1ccc(-c2nn(C)c(=O)c3ccccc23)cc1 | 16 | 1% | -1% | -16% | -18% | u
CCCCc1c(-c2ccccc2F)ncn1CCc1ccccc1OC | -59* | u | u | u | 16µM* | 26µM*
COc1ccc(CCSc2n[nH]c(C(C)C)n2)cc1 | x | x | x | x | -23% | -27%
COC(=O)[C@@H](Cc1c[nH]c2ccccc12)NC(=O)[C@@H]1CN(C(=O)Nc2ccccc2)CCN1C(=O)NC(C)C | x | x | x | -29% | x | x
Oc1ccc(N=Nc2ccccc2)o1 | -90* | 16µM* | 23µM* | 26% | 13µM* | 5.8µM*
Cc1ccc(N2N=C(c3ccc(F)cc3)CC2c2ccco2)cc1 (configuration not stated) | 9 | 9% | -3% | 25µM* | u | 18µM*
Cc1ccccc1OCC(=O)Nc1ccc2c(c1)n(C)c(=O)n2C | -24 | 0% | -17% | 2% | 15µM* | u
CC(OC(=O)c1ccccc1NS(=O)(=O)c1cccc(C(F)(F)F)c1)C(=O)N(C)Cc1ccccc1 (configuration not stated) | -23 | -7% | 0% | -4% | 23µM* | u
Cn1c(=O)c2c(nc(-c3ccccc3)n2C)n(Cc2ccccc2)c1=O | 4 | 18% | 20% | 3% | 21µM* | 16µM*
CC(/C=N/NC(=O)c1nnn(-c2nonc2N)c1CN1CCCCC1)=C\c1ccccc1 | -7 | u | u | -27% | u | u
CC(=O)NCCNC(=O)c1nnc2n1CCN(C(=O)C1CCCCC1)C2 | x | x | x | -7% | x | x
